Laboratory results as given in PubChem BioAssay (NCI).
This is part of a sample that, as a whole, favours compounds with a hit. Of some 83,000 tested, about 20% had one in any assay.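 Step 1: grow cells in 96-well plates. Step 2: add test compound at a single concentration. Step 3: incubate 48 h. Step 4: record percent growth.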 Calls of active or inactive are those of the source. How the source made its calls: active means growth percent below 10; inactive means the rest.

How the values were obtained:
Assay in all cases: NCI-60 one-dose screen, 48 h (100 = growth as untreated, 0 = no growth, -100 = all killed)
Conditions in all cases: 10 µM unless noted
DU-145 prostate = tested on: DU-145 prostate
K-562 leukemia = tested on: K-562 leukemia
MALME-3M melanoma = tested on: MALME-3M melanoma
MDA-MB-231 breast = tested on: MDA-MB-231 breast
RXF 393 renal = tested on: RXF 393 renal
SF-268 CNS = tested on: SF-268 CNS
SF-295 CNS = tested on: SF-295 CNS
SF-539 CNS = tested on: SF-539 CNS
UACC-257 melanoma = tested on: UACC-257 melanoma
M14 melanoma = tested on: M14 melanoma

Measured: growth

O=C(Nc1ccccc1C(F)(F)F)C1=NCCCCN1
inactive: DU-145 prostate 106% | K-562 leukemia 94.4% | MALME-3M melanoma 103% | MDA-MB-231 breast 102% | RXF 393 renal 97% | SF-268 CNS 96.8% | SF-295 CNS 93.6% | SF-539 CNS 96.1% | UACC-257 melanoma 99% | M14 melanoma 98.3%

COc1ccccc1/C=C/C1=C(C)CCC(c2ccccc2OC)C1C (stereo not given)
active: DU-145 prostate -8.51% | SF-295 CNS -45.9% | SF-539 CNS 0.327% | M14 melanoma -10.7%
inactive: K-562 leukemia 18.2% | MALME-3M melanoma 80.9% | MDA-MB-231 breast 17.2% | RXF 393 renal 28.5% | SF-268 CNS 16.3% | UACC-257 melanoma 57.9%

CCCCC/C=C/CCC(=O)N[C@H]1[C@H](Oc2c3cc4cc2Oc2ccc(cc2Cl)[C@@H](O[C@@H]2O[C@H](CO)[C@@H](O)[C@H](O)[C@H]2NC(C)=O)[C@@H]2NC(=O)[C@H](NC(=O)[C@@H]4NC(=O)[C@H]4NC(=O)[C@@H](Cc5ccc(c(Cl)c5)O3)NC(=O)[C@@H](N)c3ccc(O)c(c3)Oc3cc(O)cc4c3)c3ccc(O)c(c3)-c3c(O[C@H]4O[C@H](CO)[C@@H](O)[C@H](O)[C@@H]4O)cc(O)cc3[C@H](C(=O)O)NC2=O)O[C@H](CO)[C@H](O)[C@@H]1O
inactive: DU-145 prostate 112% | K-562 leukemia 98.6% | MALME-3M melanoma 108% | MDA-MB-231 breast 100% | RXF 393 renal 112% | SF-268 CNS 98.5% | SF-295 CNS 94.8% | SF-539 CNS 110% | UACC-257 melanoma 89.4% | M14 melanoma 109%

O=C1C2C(c3cccs3)C=C(c3ccc(Cl)cc3)N2C(=S)N1c1ccccc1 (stereo not given)
inactive: DU-145 prostate 110% | K-562 leukemia 101% | MALME-3M melanoma 115% | MDA-MB-231 breast 86.3% | RXF 393 renal 102% | SF-268 CNS 96.7% | SF-295 CNS 104% | SF-539 CNS 93% | UACC-257 melanoma 105% | M14 melanoma 101%

COc1cc(OCc2cccc(-c3ccccc3)c2C)cc(OC)c1CN1CCCCC1C(=O)NCCOCCOCCN (stereo not given)
active: K-562 leukemia -19.8% | M14 melanoma -27.5%
inactive: DU-145 prostate 65.7% | MALME-3M melanoma 54.1% | MDA-MB-231 breast 57.5% | RXF 393 renal 59% | SF-268 CNS 87% | SF-295 CNS 89.3% | SF-539 CNS 87.7% | UACC-257 melanoma 99.7%

COc1cccc(/C=C2\CCc3ccccc3C2=O)c1
inactive: DU-145 prostate 97.8% | K-562 leukemia 35.1% | MALME-3M melanoma 80.7% | MDA-MB-231 breast 89.9% | RXF 393 renal 90.2% | SF-268 CNS 90.3% | SF-295 CNS 88.9% | SF-539 CNS 91.5% | UACC-257 melanoma 80.8% | M14 melanoma 90%

CN(C)c1ccc(/C=N/NC(=O)CSc2nc3sc4c(c3c(=O)n2-c2ccccc2)CCCCC4)cc1
active: RXF 393 renal -6.22%
inactive: DU-145 prostate 14.9% | K-562 leukemia 63.8% | MALME-3M melanoma 35.5% | MDA-MB-231 breast 43.8% | SF-268 CNS 57.3% | SF-295 CNS 19.1% | SF-539 CNS 34.6% | UACC-257 melanoma 64.8% | M14 melanoma 46.6%

COc1ccc(C(c2cc(OC)c(OC)c(OC)c2)n2cncn2)cc1O (stereo not given)
inactive: DU-145 prostate 19.6% | MALME-3M melanoma 70.2% | MDA-MB-231 breast 43.1% | SF-268 CNS 48.8% | UACC-257 melanoma 44.4%
active: K-562 leukemia 8.34% | RXF 393 renal -13.8% | SF-295 CNS 2.56% | SF-539 CNS 9.34% | M14 melanoma -1.61%

Cc1cc(C(=O)Nc2cc(Nc3ncccc3-c3ncnc4nc[nH]c34)ccc2F)cc(C(C)(C)C#N)c1
inactive: DU-145 prostate 60% | MALME-3M melanoma 12.9% | MDA-MB-231 breast 17% | RXF 393 renal 88.5% | SF-268 CNS 64.7% | SF-295 CNS 68.6% | SF-539 CNS 33.9% | UACC-257 melanoma 24.5%
active: K-562 leukemia 6.28% | M14 melanoma 5.3%

COc1ccc(NC(=O)c2ccc(Cl)cc2Cl)cc1
inactive: DU-145 prostate 95.1% | K-562 leukemia 99% | MALME-3M melanoma 104% | MDA-MB-231 breast 109% | RXF 393 renal 108% | SF-268 CNS 100% | SF-295 CNS 102% | SF-539 CNS 98.9% | UACC-257 melanoma 96.8% | M14 melanoma 93.3%

O=C(O)COc1ccc(F)cc1
inactive: DU-145 prostate 109% | K-562 leukemia 97.1% | MALME-3M melanoma 107% | MDA-MB-231 breast 100% | RXF 393 renal 107% | SF-268 CNS 93.6% | SF-295 CNS 102% | SF-539 CNS 96.9% | UACC-257 melanoma 102% | M14 melanoma 109%

CC(C)(C)CC(C)(C)Nc1c(-c2c(O)c3ccccc3oc2=O)nc2sccn12
inactive: DU-145 prostate 113% | K-562 leukemia 101% | MALME-3M melanoma 94% | MDA-MB-231 breast 93% | RXF 393 renal 103% | SF-268 CNS 105% | SF-295 CNS 98.8% | SF-539 CNS 101% | UACC-257 melanoma 81.4% | M14 melanoma 97.2%

Nc1nc(=O)n([C@H]2CC=C(CO)O2)cc1F
inactive: DU-145 prostate 107% | K-562 leukemia 96.5% | MALME-3M melanoma 97.9% | MDA-MB-231 breast 101% | RXF 393 renal 99.3% | SF-268 CNS 99.3% | SF-295 CNS 102% | SF-539 CNS 107% | UACC-257 melanoma 95.4% | M14 melanoma 105%

Cc1c2ccncc2c(C)c2c1c1ccccc1n2CCCCCC(=O)O
inactive: DU-145 prostate 104% | K-562 leukemia 92.5% | MALME-3M melanoma 108% | MDA-MB-231 breast 81.2% | RXF 393 renal 93.2% | SF-268 CNS 86.6% | SF-295 CNS 95.3% | SF-539 CNS 90.2% | UACC-257 melanoma 106% | M14 melanoma 103%

O=C(CSc1nnc(-c2cc(-c3ccc(Cl)cc3)nc3ccccc23)n1-c1ccccc1)Nc1ccc(Cl)cc1
inactive: DU-145 prostate 107% | K-562 leukemia 85.1% | MALME-3M melanoma 107% | MDA-MB-231 breast 89.7% | RXF 393 renal 118% | SF-268 CNS 94% | SF-295 CNS 99.5% | SF-539 CNS 111% | UACC-257 melanoma 96.2% | M14 melanoma 109%

CCOC(=O)c1c(C)n2c(=O)cc(C)c3c(OC(C)=O)c(OC(C)=O)cc1c32
inactive: DU-145 prostate 67.3% | K-562 leukemia 22.3% | MALME-3M melanoma 75% | MDA-MB-231 breast 86.7% | RXF 393 renal 73.8% | SF-268 CNS 49.6% | SF-295 CNS 94.8% | SF-539 CNS 72.1% | UACC-257 melanoma 108% | M14 melanoma 83.2%

C#Cc1c(I)n(C2OC(CO[Si](C)(C)C(C)(C)C)C3OC(C)(C)OC32)c(=O)[nH]c1=O (stereo not given)
inactive: DU-145 prostate 25.1% | MALME-3M melanoma 66.4% | MDA-MB-231 breast 16.1% | SF-268 CNS 100% | SF-295 CNS 120% | SF-539 CNS 92.4% | UACC-257 melanoma 64.1% | M14 melanoma 76.4%
active: K-562 leukemia -35.5% | RXF 393 renal -72.3%

CS(=O)(=O)c1cccc(Nc2ncc3cc(-c4ccccc4Cl)ccc3n2)c1
inactive: DU-145 prostate 18.6% | MALME-3M melanoma 11.8% | SF-268 CNS 19.9% | SF-295 CNS 20.9% | UACC-257 melanoma 24.8%
active: K-562 leukemia 1.05% | MDA-MB-231 breast 3.46% | RXF 393 renal -14.3% | SF-539 CNS -10.5% | M14 melanoma 5.89%

Oc1ccc(C(c2ccc(O)cc2)c2ccc(Cl)cn2)cc1
active: RXF 393 renal -57%
inactive: DU-145 prostate 56.7% | K-562 leukemia 71.8% | MALME-3M melanoma 107% | MDA-MB-231 breast 77.1% | SF-268 CNS 92.4% | SF-295 CNS 30.9% | SF-539 CNS 83.4% | UACC-257 melanoma 95.5% | M14 melanoma 85.5%

C=CCOC(=O)C1=C(C)N(CC)C(=O)N(CC)C1c1c(Cl)n(C)c2ccccc12 (stereo not given)
inactive: DU-145 prostate 99.4% | K-562 leukemia 93% | MALME-3M melanoma 96.2% | MDA-MB-231 breast 80.6% | RXF 393 renal 98.3% | SF-268 CNS 87.3% | SF-295 CNS 69.3% | SF-539 CNS 88.2% | UACC-257 melanoma 89.9% | M14 melanoma 75.1%

O=C(CNc1ncco1)Nc1ccc(S(=O)(=O)c2ccc(NC(=O)CNc3ncco3)cc2)cc1
inactive: DU-145 prostate 115% | MDA-MB-231 breast 14.6% | SF-268 CNS 99.1% | SF-295 CNS 49.7% | UACC-257 melanoma 10.3%
active: K-562 leukemia -6% | MALME-3M melanoma -38.8% | RXF 393 renal -38.6% | SF-539 CNS -15.4% | M14 melanoma -28.8%

O=C(Nc1ccc(Oc2cccc(F)c2)c(Cl)c1)c1cnccn1
active: RXF 393 renal 7.37% | SF-539 CNS -3.46%
inactive: DU-145 prostate 19.1% | K-562 leukemia 13.4% | MALME-3M melanoma 51.4% | MDA-MB-231 breast 53.5% | SF-268 CNS 55.5% | SF-295 CNS 36% | UACC-257 melanoma 64.9% | M14 melanoma 25.6%

COc1ccc(C2CC(=O)Oc3c(OC)c4c(c(OC)c32)OCO4)cc1 (stereo not given)
inactive: DU-145 prostate 112% | K-562 leukemia 61.1% | MALME-3M melanoma 94.5% | MDA-MB-231 breast 100% | RXF 393 renal 99.6% | SF-268 CNS 99.3% | SF-295 CNS 102% | SF-539 CNS 98.6% | UACC-257 melanoma 101% | M14 melanoma 98.8%

CCOc1ccc(N2C(=O)CCSC2=S)cc1
inactive: DU-145 prostate 103% | K-562 leukemia 111% | MALME-3M melanoma 96% | MDA-MB-231 breast 104% | RXF 393 renal 117% | SF-268 CNS 104% | SF-295 CNS 95.7% | SF-539 CNS 94.9% | UACC-257 melanoma 99% | M14 melanoma 102%

COC1CC(O)C2=C(CC3C(/C(C)=C\CC=C(C)C)CCC3(C)O2)C1=O (stereo not given)
inactive: DU-145 prostate 101% | K-562 leukemia 96.7% | MALME-3M melanoma 102% | MDA-MB-231 breast 115% | RXF 393 renal 110% | SF-268 CNS 91.1% | SF-295 CNS 107% | SF-539 CNS 109% | UACC-257 melanoma 95.2% | M14 melanoma 106%

N/C(=N\c1nc2ccccc2s1)NC(=O)Nc1ccccc1
active: M14 melanoma 7.51%
inactive: DU-145 prostate 58.1% | K-562 leukemia 10.8% | MALME-3M melanoma 58.1% | MDA-MB-231 breast 31.6% | RXF 393 renal 62.1% | SF-268 CNS 57.5% | SF-295 CNS 39% | SF-539 CNS 26.9% | UACC-257 melanoma 59%
